Measured values: PubChem BioAssay AID504332 (National Center for Advancing Translational Sciences (NCATS), 2011)
Among all 350,000 compounds or so, about 31,000 (8.9%) were called active. Another 15% or so got no clear call; they are omitted. What follows is part of a selection rich in actives, with near analogues and random picks from the rest. The source holds several records for some structures; these can differ, active in one and inactive in another. A number with no mark means an inactive call. The call rests on the fitted dose curve; in most records, active means well fitted inhibition curve with a large enough effect; inconclusive means small, poorly fitted or top-dose-only effect; inactive means no such curve, though single readings can be large or run the other way.

molecular target: Histone-lysine N-methyltransferase EHMT2 (Homo sapiens) (UniProt Q96KQ7); assay: qHTS Assay for Inhibitors of Histone Lysine Methyltransferase G9a; settings: G9a H3K9 monomethylation, AlphaScreen, 2 h; series mostly up to 59 µM; activity, negative = inhibition: at the top concentration; further: nearly all actives have a fitted effect of over 75% in size
Sequence (Q96KQ7 913-1193 limits assumed): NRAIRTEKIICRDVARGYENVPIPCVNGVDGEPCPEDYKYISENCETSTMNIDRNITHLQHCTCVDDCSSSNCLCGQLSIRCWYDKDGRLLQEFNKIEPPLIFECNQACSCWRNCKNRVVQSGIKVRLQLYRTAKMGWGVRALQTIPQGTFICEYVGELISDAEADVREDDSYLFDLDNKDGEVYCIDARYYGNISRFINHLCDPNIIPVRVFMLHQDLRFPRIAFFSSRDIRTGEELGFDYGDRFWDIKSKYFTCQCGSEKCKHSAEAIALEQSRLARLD
Method in brief: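 Signal arises when biotinylated H3K9 peptide, once monomethylated, bridges streptavidin donor and antibody-captured acceptor beads. Enzyme at 20 nM was preincubated 15 min with test compounds; peptide 500 nM and SAM 20 uM then reacted for 2 h.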
On the % scale 0 is the no-effect control and ±100 the full control effect; potency means the concentration at half of the fitted maximal effect.

SMILES	activity, negative = inhibition	Potency
CC(=O)N(c1ccc2oc(=O)sc2c1)S(=O)(=O)c1ccc(C)cc1		25.1 µM (active)
O=C(Cn1c(=O)n(-c2ccc(F)cc2)c(=O)c2sccc21)Nc1cccc(C(F)(F)F)c1	-1.91%	
NS(=O)(=O)c1ccc(NC(=S)NC(=O)c2cccnc2)cc1		50.1 µM (active)
CC1=C/C(=N\OS(=O)(=O)c2ccccc2)C=CC1=O		2.51 µM (active)
CC(C)(C)NCC(O)COc1cccc2[nH]c(=O)[nH]c12 (stereo unspecified)	21.7% [at 12.7 µM]	1.12 µM (active)
Cc1ccc(-c2cc(C(=O)Oc3ccccc3Cl)no2)cc1C	134%	
CC(=O)Nc1ccc(S(=O)(=O)NNC(=O)CCc2ccccc2)cc1	-29% [at 12.7 µM]	
COc1ccc(NC(=O)C(=O)NCC(c2ccco2)N2CCc3ccccc3C2)cc1 (stereo unspecified)	24.1% [at 2.33 µM]	
Cc1ccc(N(CC(=O)NCC(C)c2ccccc2)S(=O)(=O)N(C)C)cc1 (stereo unspecified)	20%	
CCc1cccc(C)c1NC(=S)N(CCCN1CCN(C)CC1)Cc1cccs1	112%	
Cc1ccccc1CN1CCC(C(=O)Nc2ccc(Oc3cccnc3)cc2)CC1	0.879%	
CCn1c(=O)c(=O)n(CC)c2cc(N3CCCCC3)c(NC(=O)c3ccc(Cl)cc3)cc21	1.91% [at 12.7 µM]	
Cc1ccc(C2=N/C(=C\c3ccc(OS(=O)(=O)c4ccc(C)cc4)cc3)C(=O)O2)cc1	19.5%	
CCc1ccc(NC(=O)CSc2nc3c([nH]c4ccccc43)c(=O)n2-c2cccc(OC)c2)cc1	-2.08%	
Brc1ccc(CSc2ccc(-c3ccco3)nn2)cc1	-9.49% [at 102 µM]	
Cc1nn(Cc2ccccc2)c(C)c1C(=O)NCCCN1CCCC1=O	10.5% [at 12.7 µM]	
Cc1c(NC(=O)c2cc(=O)c3ccccc3o2)c(=O)n(-c2ccccc2)n1C	2.29%	
COc1ccc(S(=O)(=O)N2CCCCC2)cc1C(=O)NC1CCS(=O)(=O)C1 (stereo unspecified)	-6.27%	
CCN1CCN(CC(=O)Nc2sc3c(c2C#N)CCC3)CC1		70.8 µM (active)
Cc1ccc(S(=O)(=O)n2cccc2CO)cc1	0.915% [at 2.33 µM]	
COc1ccc(-n2cnnc2SCC(=O)Nc2cccc([N+](=O)[O-])c2)cc1	-3.5% [at 102 µM]	
CCc1nc(Nc2ccc(NC(C)=O)cc2)c2oc3ccccc3c2n1		50.1 µM (active)

SMILES	activity, negative = inhibition	Potency
CC(C(=O)Nc1ccc(S(=O)(=O)N2CCCC2)cc1)N(C)Cc1ccc(F)cc1 (stereo unspecified)	2.24% [at 2.33 µM]	
CCOc1ccc(NC(=O)C(CC(C)C)N2Cc3ccccc3C2=O)cc1 (stereo unspecified)	3.11%	
CCOC(=O)N1CCN(S(=O)(=O)c2ccc3c(c2)C(C)C(=O)N3)CC1 (stereo unspecified)	14.1% [at 12.7 µM]	
COc1ccc(Nc2cc(Cl)ccc2C(=O)O)cn1		2.24 µM (active)
CCOc1ccc(N(CC)C(=O)c2cc3c(=O)oc4ccccc4c3s2)cc1	10.3%	
O=C(CSc1oc(-c2ccco2)nc1S(=O)(=O)c1ccc(Cl)cc1)c1ccccc1	-1.32%	
Cc1ccccc1Nc1nc(N)nc(COC(=O)CCC(=O)c2ccc(F)cc2)n1	-37.6% [at 102 µM]	
COc1ccc(NC(=O)CCCc2nnc3n(CCC(C)C)c(=O)c4sccc4n23)c(OC)c1	-29%	
CNC(=S)N/N=C/c1cn(Cc2ccc(C)cc2)c2ccccc12		44.7 µM (active)
CCC(=O)c1ccc(OCC(=O)Nc2ccc(N3CCCCC3)cc2)cc1	13.1% [at 12.7 µM]	
COc1cccc(NC(=O)COC(=O)/C=C/c2ccco2)c1	13.7% [at 2.33 µM]	
COc1ccccc1C(=O)OCc1cc(=O)n2nc(-c3cccs3)sc2n1	7.4%	
Cc1ccc(S(=O)(=O)N2CCCc3cc(NS(=O)(=O)c4cc(C)ccc4C)ccc32)cc1	-41.9%	
Cc1ccc(C)c(N2CCN(C(=O)CCCCCn3c(=S)[nH]c4ccc(N5CCOCC5)cc4c3=O)CC2)c1	65.5%	
COc1cccc(NC(=O)CSc2nnc(-c3cccnc3)o2)c1	-41.5% [at 102 µM]	
COc1ccccc1NS(=O)(=O)c1ccc(C)c(C(=O)NCC(c2ccco2)N(C)C)c1 (stereo unspecified)	22.9% [at 0.501 µM]	
O=C(COc1ccccc1)Nc1ccc(C(=O)N2CCCC2)cc1	54.3% [at 102 µM]	
O=C(Nc1nc(-c2ccc(-c3ccccc3)cc2)cs1)c1cnccn1	23.9%	
Cc1ccc(CN2CCN(Cc3cn(C)nc3-c3ccccc3)CC2CCO)o1 (stereo unspecified)	2.66% [at 102 µM]	
C=CCn1c(CNC(=O)c2ccco2)nnc1SCC(=O)c1ccc(OC)cc1	12.4% [at 102 µM]	
Cc1ccc(-c2csc(NC3OC(=O)c4ccccc43)n2)cc1 (stereo unspecified)	-11.2% [at 102 µM]	
CCC(C)c1ccc2oc(-c3ccc(NC(=O)c4cc5ccccc5o4)cc3)nc2c1 (stereo unspecified)	-8.57%	

SMILES	activity, negative = inhibition	Potency
COc1cccc(-c2cc(C(=O)N/N=C/c3ccc(OC)c(COC(C)=O)c3)c3ccccc3n2)c1	-1.31% [at 102 µM]	
CCOC(=O)c1cccc(NC(=O)C2CCN(c3ncnc4c3nc3n4CCCCC3)CC2)c1	8.88% [at 102 µM]	
CC1(c2ccc3ccccc3c2)NC(=O)NC1=O (stereo unspecified)	-3.89% [at 102 µM]	
COc1ccccc1/C=C/C1=NC(=C\N(C)C)/C(=O)O1	0.665%	
O=C(Cn1cc(SCc2ccccc2)c2ccccc21)N1CCCCC1	-8.44%	
CCCCn1c(N)c(N(CCC(C)C)C(=O)COC(=O)c2ccc(CC)cc2)c(=O)[nH]c1=O	-39.5% [at 102 µM]	
Cc1ccc(S(=O)(=O)C(C#N)c2nc3ccccc3nc2N2CCCC2)cc1C (stereo unspecified)		2.82 µM (active)
O=C(c1c(F)cccc1Cl)N1CCN(S(=O)(=O)c2ccc3c(c2)OCCCO3)CC1	30.5% [at 102 µM]	
CC1Cc2ccccc2N1S(=O)(=O)c1cccc(C(=O)NCC(c2ccco2)N2CCCC2)c1 (stereo unspecified)		39.8 µM (active)
C=CS(=O)c1sc(Cl)c(N2CCOCC2)c1[N+](=O)[O-] (stereo unspecified)		1.58 µM (active)
NC(=S)c1ccc(C(N)=S)o1		44.7 µM (active)
CCn1nnnc1SCC(=O)Nc1ccc(N(C)C)cc1		28.2 µM (active)
CCOc1cccc2sc(N3CCN(C(=O)C4CC4)CC3)nc12	-15.9%	
COc1ccc(NC(=O)c2sc(N)nc2-c2ccccc2)cc1	-2.46% [at 102 µM]	
O=C(NCCC1=CCCCC1)c1ccc2c(c1)N(Cc1ccccc1F)C(=O)c1ccccc1S2(=O)=O	-2.68%	
CCOC(=O)c1sc(NC(=O)CSc2nc3c(c(=O)n2-c2ccccc2)SCC3)c(C(=O)OCC)c1C	12.9% [at 102 µM]	
CC/C(=N\NC(=O)c1c(C)nc2ccccn12)c1ccc(Cl)cc1	15.2% [at 102 µM]	
CCN1CCN(c2ccc(S(=O)(=O)N3CCCCC3)cc2NC(=O)c2cccc(NC(C)=O)c2)CC1		50.1 µM (active)
O=C(NC1CCN(Cc2ccccc2)CC1)c1c(F)cccc1F	17.9%	
Cc1cccc(OCCSc2nc3ccccc3n2CC(=O)N2CCCCC2)c1C		12.6 µM (active)
CCN(c1ccc(Cl)cc1)S(=O)(=O)c1nnc(NC(=O)c2ccco2)s1	-16.6%	
